Data: paper PMC10668032, “Altered binding affinity of SIX1-Q177R correlates with enhanced WNT5A and WNT pathway effector expression in Wilms tumor”
Whole data set: some 33,000 sequences, median “e-score” near -0.05, cut for the highest 2% near 0.38. The full list was thinned out, with the highest values kept by preference.

target: T1, SIX1-Q177R homeodomain (human, UniProt Q15475 108-198, Q177R); experiment: universal protein binding microarray; Universal all-10-mer PBM (8x60K, AMADID 030236), 300 nM GST-tagged protein, Alexa Fluor 488 anti-GST; buffer, salt, pH and temperature not stated (as in Berger); high values mean tight binding; conditions: protein: ivt; tags: N-terminal GST; dsDNA, one strand shown
T1 sequence: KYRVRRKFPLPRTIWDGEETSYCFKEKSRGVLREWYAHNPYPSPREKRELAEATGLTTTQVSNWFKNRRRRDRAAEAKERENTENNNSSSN
In short: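 After in vitro transcription/translation, GST-tagged homeodomains were quantified against a recombinant GST standard curve by anti-GST western blot. They were then placed in duplicate at 300 nM final concentration on universal 'all 10-mer' protein binding microarrays of 8×60K format.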

Sequence	binding signal
CGCGTGTA	0.43 ± 0.00692 E-score
CAGTATCA	0.2 ± 0.0287 E-score
ATGTACAC	0.435 ± 0.00667 E-score
AGCACACT	0.163 ± 0.0222 E-score
CACGATGC	0.182 ± 0.0345 E-score
CTACACGC	0.4033 ± 0.000742 E-score
CAGTGTTC	0.355 ± 0.0115 E-score
ATGGTGTA	0.4792 ± 0.00274 E-score
CCGTATCA	0.245 ± 0.0466 E-score
ACACTGCA	0.385 ± 0.00749 E-score
GGGGTACA	0.329 ± 0.00694 E-score
CCAGCACC	0.153 ± 0.0163 E-score
TCTAGACA	0.155 ± 0.0039 E-score
GAACACGC	0.393 ± 0.0119 E-score
CAATAGGG	0.2 ± 0.0026 E-score
AGCTACAC	0.435 ± 0.00848 E-score
AGCGTGTG	0.281 ± 0.00182 E-score
GTACGCTA	0.153 ± 0.0129 E-score
CAGTACCG	0.185 ± 0.0235 E-score
CACCACGG	0.226 ± 0.00882 E-score
ATATACCC	0.2382 ± 0.000608 E-score
GGCACACA	0.179 ± 0.0131 E-score
CGGGGATA	0.202 ± 0.00822 E-score
GGTACACC	0.4848 ± 0.00354 E-score

Sequence	binding signal
GCTTAACA	0.171 ± 0.0194 E-score
CTACACTA	0.401 ± 0.013 E-score
GAGGTATA	0.18 ± 0.0163 E-score
ACTGAGTG	0.1766 ± 0.000721 E-score
AACACCCC	0.4753 ± 0.00361 E-score
GCCTACAC	0.442 ± 0.0046 E-score
CCCTAACA	0.181 ± 0.028 E-score
TGACACCA	0.4915 ± 0.00377 E-score
GGTATACC	0.303 ± 0.0126 E-score
CACTTGAA	0.202 ± 0.00417 E-score
GAGATACC	0.225 ± 0.0222 E-score
CCGATACC	0.361 ± 0.0126 E-score
CAGGACAC	0.423 ± 0.02 E-score
ACACCGCT	0.4659 ± 0.00251 E-score
TGTCGTAA	0.163 ± 0.00414 E-score
GTGTGTCA	0.369 ± 0.0056 E-score
TACTAACA	0.185 ± 0.0552 E-score
CACGGCTA	0.182 ± 0.0377 E-score
CCGACTCC	0.159 ± 0.044 E-score
CGCACCAC	0.206 ± 0.0107 E-score
CCTACACA	0.18 ± 0.0508 E-score
AGGGGGAT	0.23 ± 0.0203 E-score
GTGTCCCA	0.442 ± 0.019 E-score
GTAACATA	0.196 ± 0.0373 E-score

Sequence	binding signal
CCGTGACA	0.307 ± 0.00911 E-score
GGATCCCA	0.235 ± 0.0247 E-score
GCAACCCC	0.184 ± 0.013 E-score
ACCCCGAA	0.228 ± 0.0524 E-score
CGGATCCG	0.183 ± 0.00497 E-score
ACCCGGCG	0.235 ± 0.0231 E-score
CACGAGCA	0.242 ± 0.0191 E-score
CACCCCGA	0.346 ± 0.0278 E-score
GGGTAACC	0.196 ± 0.00371 E-score
ACACTCCC	0.404 ± 0.00738 E-score
ACCAACTC	0.169 ± 0.01 E-score
CCACCCTA	0.174 ± 0.00684 E-score
CCCCGGAC	0.152 ± 0.0324 E-score
GCGTATAC	0.158 ± 0.00385 E-score
AGTGTCCG	0.365 ± 0.00508 E-score
CACCTTGA	0.177 ± 0.00756 E-score
CCCCTGCA	0.17 ± 0.016 E-score
ACACGGTA	0.385 ± 0.0298 E-score
TGTCCACA	0.205 ± 0.0326 E-score
AGTGTGGA	0.162 ± 0.0186 E-score
ACCCGGTG	0.3599 ± 0.0016 E-score
CACCGGGG	0.256 ± 0.0427 E-score
AGGGGGTG	0.396 ± 0.00554 E-score
GTGAAATA	0.172 ± 0.00835 E-score

Sequence	binding signal
CCCCGCGG	0.193 ± 0.0298 E-score
ACACGTCT	0.344 ± 0.0192 E-score
ACGATGGG	0.151 ± 0.0168 E-score
ACCCCAAC	0.237 ± 0.00988 E-score
TAGTGAGA	0.154 ± 0.0331 E-score
CACCGATG	0.32 ± 0.0273 E-score
GAGTATAC	0.157 ± 0.0409 E-score
ACCTATAC	0.2048 ± 0.00123 E-score
CCCAAAAC	0.193 ± 0.0284 E-score
GGGTCCCA	0.1517 ± 0.0014 E-score
ACGACACT	0.4277 ± 0.00127 E-score
GTGTCAAC	0.443 ± 0.00646 E-score
CCCTGTAC	0.173 ± 0.0309 E-score
GGGTCTCA	0.162 ± 0.0232 E-score
TATACACA	0.169 ± 0.034 E-score
TCATAACA	0.23 ± 0.0137 E-score
CCGGTATC	0.284 ± 0.0126 E-score
CACACTTC	0.205 ± 0.0263 E-score
CAGATACA	0.313 ± 0.0113 E-score
ATCTGACA	0.275 ± 0.0351 E-score
CGTGTCGA	0.404 ± 0.0138 E-score
TCAGGGGA	0.165 ± 0.0187 E-score
ACTGACAC	0.4777 ± 0.00257 E-score
ACACGCTC	0.384 ± 0.0032 E-score

Sequence	binding signal
CCACACGC	0.282 ± 0.0206 E-score
ACACTTAG	0.355 ± 0.0376 E-score
AGGACACG	0.349 ± 0.0239 E-score
ACTATGTG	0.17 ± 0.0249 E-score
ATGTGTCA	0.253 ± 0.0258 E-score
ATACCCGA	0.241 ± 0.0123 E-score
CCGAACCC	0.186 ± 0.0116 E-score
AGTGTTGC	0.321 ± 0.00542 E-score
CACCTCAC	0.354 ± 0.0133 E-score
AGTGTAAC	0.419 ± 0.0327 E-score
CCAGGATA	0.2169 ± 0.00146 E-score
AGTGACCC	0.234 ± 0.019 E-score
ACCCCGTC	0.178 ± 0.0222 E-score
AGGGTAGG	0.176 ± 0.00576 E-score
TACCTACA	0.3116 ± 0.00228 E-score
ACCCCCGC	0.318 ± 0.046 E-score
GCTATACC	0.169 ± 0.0037 E-score
ACTCCACT	0.263 ± 0.0258 E-score
ACCGAGTG	0.363 ± 0.0115 E-score
GGTGTCAC	0.4915 ± 0.00356 E-score
GTACGACA	0.297 ± 0.0138 E-score
AATACACT	0.327 ± 0.0629 E-score
AGGTTACA	0.182 ± 0.0252 E-score
